Assay outcomes as filed in PubChem BioAssay.
This is one part of a sample in which hits are shown more often than they occur.
SARS PLpro yeast – qHTS of Yeast-based Assay for SARS-CoV PLP; 330,000 compounds, 0.19% hits; Potency, µM (highest dose often 32.9 µM), most hits filed as activators; S. cerevisiae expressing SARS-CoV PLpro, growth rescue; AID 485353, 2010; calls by dose curve; further: nearly all actives have a fitted effect of over 55% in size
AmpC no deterg – qHTS Inhibitors of AmpC Beta-Lactamase (assay without detergent). 330,000 compounds, 0.52% hits. P00811. Potency, µM (top dose mostly 57.1 µM), actives largely listed as inhibitors. AID 485341, 2010. AmpC nitrocefin hydrolysis, absorbance 480 nm, 0.0001% Triton; further: nearly all actives have a fitted effect of over 20% in size
Target sequence (P00811 whole entry, looked up): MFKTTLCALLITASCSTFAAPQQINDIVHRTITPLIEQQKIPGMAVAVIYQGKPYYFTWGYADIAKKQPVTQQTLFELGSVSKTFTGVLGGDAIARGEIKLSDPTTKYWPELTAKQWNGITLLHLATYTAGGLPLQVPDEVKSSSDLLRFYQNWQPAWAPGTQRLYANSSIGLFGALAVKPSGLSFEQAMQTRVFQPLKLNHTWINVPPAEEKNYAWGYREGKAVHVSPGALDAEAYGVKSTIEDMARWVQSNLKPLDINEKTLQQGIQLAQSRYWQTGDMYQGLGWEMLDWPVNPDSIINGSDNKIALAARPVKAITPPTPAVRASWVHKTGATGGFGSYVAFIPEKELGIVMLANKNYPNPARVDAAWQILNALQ
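20 mM phosphate pH 7.0 + 0.01% (detergent screen) or 0.0001% Triton X-100; 5.3 nM AmpC reagent; cpd preinc 15 min RT; nitrocefin (800 uM stock) to start; A480 q20 s × 4 min; Activity was normalised to no-enzyme and no-compound control wells.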
CHX counter – Cycloheximide Counterscreen for Small Molecule Inhibitors of Shiga Toxin. cell reporter, cycloheximide protein synthesis inhibition counterscreen. max response, %. 300,000 compounds, 12% hits. AID 2314, 2010; in the data active means max response mostly above about 13%, no sharp cut-off; inactive means mostly below about 14%; further: read at 38.3 µM for the half of the compounds with a filed dose
AMA1 RON2 block – qHTS for Inhibitors of AMA1-RON; Towards Development of Antimalarial Drug Lead: Primary Screen; Plasmodium falciparum AMA1 (3D7) - RON2 peptide interaction; AlphaScreen AMA1-biotinylated RON2 peptide binding; Potency, µM (top dose mostly 58.2 µM), usual class: inhibitors; 360,000 compounds, 0.2% hits; further: nearly all actives have a fitted effect of over 45% in size
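AMA1 (3D7) with his tag at 25 nM final met compounds first, then biotinylated RON2 peptide at 25 nM; detection used donor plus acceptor beads, 10 µg/mL apiece, read by AlphaScreen after 30 min at room temperature.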
AmpC detergent – qHTS Inhibitors of AmpC Beta-Lactamase (assay with detergent) | 370,000 compounds, 0.041% hits | Potency, µM (highest dose often 114 µM), hits mostly inhibitors | AmpC hydrolysis of nitrocefin, absorbance 480 nm, 0.01% Triton | P00811 | AID 485294, 2010; further: nearly all actives have a fitted effect of over 25% in size
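20 mM phosphate pH 7.0 + 0.01% (detergent screen) or 0.0001% Triton X-100; 5.3 nM AmpC reagent; cpd preinc 15 min RT; nitrocefin (800 uM stock) to start; A480 q20 s × 4 min; Activity was normalised to no-enzyme and no-compound control wells.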
Shiga toxin inh – A qHTS for Small Molecule Inhibitors of Shiga Toxin; 290,000 compounds, 9.2% hits; inhibition, % at 38.7 µM; AID 2315, 2010; Vero cells, Shiga toxin protein synthesis inhibition reporter; in the data active means inhibition mostly above about 28%, no sharp cut-off; inactive means mostly below about 43%
Large screens that a line does not name were inactive. Unless noted, the call rests on the fitted dose curve; in most records, active means well fitted curve in the direction sought with a large enough effect; inconclusive means small, poorly fitted or top-dose-only effect, or another doubt; inactive means no such curve, though single readings can be large; an effect the other way counts as inactive or inconclusive.

Cc1cccc2nc(CSc3nc4[nH]ncc4c(=O)n3-c3ccccc3Cl)cc(=O)n12	CHX counter 14, AmpC detergent inconclusive
c1ccc(N2CCCCC2)c(Nc2nc3ccccc3n3cnnc23)c1	none
CCC(=O)N/N=C/c1ccc(-c2ccc(Cl)cc2)o1	CHX counter 34, Shiga toxin inh 67
O=C(NCc1ccco1)c1ccc2c(c1)N(Cc1ccc(F)cc1)C(=O)c1ccccc1S2(=O)=O	none (no result: SARS PLpro yeast, AmpC no deterg, CHX counter, AMA1 RON2 block, Shiga toxin inh)
Cc1nn(-c2ccccc2)c(Cl)c1/C=N/Nc1nc2ccccc2[nH]1	CHX counter 39, Shiga toxin inh 146
Cn1c(NCc2cccnc2)nc2cc(-c3cccc(C(=O)NCCO)c3)sc2c1=O	none (no result: SARS PLpro yeast, AmpC no deterg, CHX counter, AmpC detergent, Shiga toxin inh)
COc1ccccc1NS(=O)(=O)c1cc(N/C(=N\S(=O)(=O)c2ccccc2)c2ccc(F)cc2)ccc1Cl	none
Cn1c(SCc2nc3ccccc3c(=O)[nH]2)nc2ccccc21	CHX counter 17
O=C(O)CSc1cc(NS(=O)(=O)c2cccc([N+](=O)[O-])c2)c2ccccc2c1O	CHX counter 12.9
Cc1ccc(NC(=O)[C@@H](C)NC(=O)[C@@H]2Cc3ccccc3CN2)cc1	CHX counter 24.1
CC(C)c1onc(C(=O)NCc2ccc(Cl)cc2)c1[N+](=O)[O-]	none
CCOC(=O)/C(C#N)=C/c1cc(C)n(-c2ccc(Br)cc2)c1C	none (no result: AMA1 RON2 block)
COc1ccccc1Cc1nc(-c2cccnc2)no1	CHX counter 36.9, Shiga toxin inh 55.4
O=C(C=Cc1ccc2c(c1)OCO2)C=Cc1ccc2c(c1)OCO2	none (no result: SARS PLpro yeast, AmpC no deterg, CHX counter, AmpC detergent, Shiga toxin inh)
CC1CN=C(N(C(=O)Nc2ccccc2)C(C)c2ccccc2)S1 (stereo not given)	CHX counter 13
O=[N+]([O-])c1cc(Cl)ccc1NCCNS(=O)(=O)c1ccccc1	CHX counter 19, Shiga toxin inh 36
FCCCOc1ccc(-c2ccnc(-c3ccccc3)n2)cc1	CHX counter 28, Shiga toxin inh 81
COc1ccc(CNC(=O)Nc2cccs2)cc1OC	none
CCC(c1nnc(SC(C)C(=O)NC2CC2)n1-c1ccc(OC)cc1)N(C)C (stereo not given)	none (no result: CHX counter, Shiga toxin inh)
COC(=O)c1ccc(C(=O)OC)c(NC(=O)/C=C/C(=O)O)c1	CHX counter 10.9
COc1cccc(/C=N/Nc2ccc([N+](=O)[O-])cn2)c1O	CHX counter 40, Shiga toxin inh 91
Cc1c(C(=O)Nc2cccc(S(=O)(=O)N3CCOCC3)c2)oc2ccc(Br)cc12	none (no result: CHX counter, AmpC detergent, Shiga toxin inh)
CCOc1ccccc1NC(=O)CN1C(=O)C2(SCC(=O)N2c2cccc(F)c2)c2ccccc21 (stereo not given)	none (no result: SARS PLpro yeast, AmpC no deterg, CHX counter, AMA1 RON2 block, Shiga toxin inh)
COc1ccc(CSc2nc3ccccc3[nH]2)cc1	CHX counter 35.5, Shiga toxin inh 73.8
CC1(C(=O)NS(=O)(=O)Cc2ccccc2C(F)(F)F)CCN1C(=O)c1cccc(F)c1 (stereo not given)	none (no result: SARS PLpro yeast, AmpC no deterg, CHX counter, AmpC detergent, Shiga toxin inh)
O=C1N(c2ccc(Cl)cc2)C(c2cccnc2)N2CCCN12 (stereo not given)	Shiga toxin inh 108
O=C(CSc1nc2ccccc2[nH]1)c1c[nH]c2ccccc12	CHX counter 29, Shiga toxin inh 72
c1ccc(Cn2nnc3c(Nc4ccc5c(c4)OCO5)nc(C4CC4)nc32)cc1	none
CCc1cc(-c2n[nH]c(C)c2-c2nc3ccccc3n2C)c(O)cc1O	none
COc1ccc(-c2cc(C(=O)N3CCc4ccccc4C3)no2)cc1	CHX counter 27.7, Shiga toxin inh 87.7
Cc1ccc2oc(-c3ccc(NC(=O)c4ccc5c(c4)OCO5)cc3)nc2c1	CHX counter 37, Shiga toxin inh 58
CCOC(=O)/C(C#N)=C/c1cc2ccccc2nc1N1CCOCC1	AmpC detergent inconclusive
O=C(O)c1cc(N=Nc2c(O)ccc3ccccc23)cc(C(=O)O)c1	none
O=C1CCCC/C1=C\Nc1ccc(Cl)cn1	SARS PLpro yeast inconclusive, CHX counter 27, Shiga toxin inh 61
Cc1nc(NC(=O)c2ccccc2)nc2cc3c(cc12)OCO3	CHX counter 46, Shiga toxin inh 92
CCOc1ccc(NC(=O)Nc2ccc3c(c2)nc(C)n3C)cc1	none
COc1ccc(C(=O)COC(=O)c2cncc(Br)c2)cc1	AmpC detergent inconclusive (no result: CHX counter, Shiga toxin inh)
CN(C)c1ncc(C(=O)NCc2ccc(Cl)cc2)cn1	none (no result: SARS PLpro yeast, AmpC no deterg, CHX counter, AMA1 RON2 block, Shiga toxin inh)
CCOC(=O)C1(Cc2cccc(Cl)c2)CCCN(C2CCN(C(C)=O)CC2)C1 (stereo not given)	none
Cn1c(NCc2cccs2)nc2ccccc21	CHX counter 33, Shiga toxin inh 57
CC1CCC(NC(=O)C2(C)CCC(=O)N2Cc2cccnc2)CC1 (stereo not given)	AmpC no deterg 45µM, AmpC detergent inconclusive
O=C(Nc1ccccc1Cl)c1ccc2nc(N3CCOCC3)sc2c1	CHX counter 11
O=C(NC(=S)NCCN1CCOCC1)c1ccc(F)cc1	Shiga toxin inh 44
COc1ccc2sc(-c3ccccc3OC)c(-c3ccc4c(c3)OCCO4)c2c1	none (no result: CHX counter, Shiga toxin inh)
CC(=O)Oc1ccc(C(=O)Nc2ccc(C3(C#N)CCCC3)cc2)cc1	CHX counter 12, AmpC detergent inconclusive
CC1(C)CC(=O)C2=C(C1)Nc1ccccc1NC2	CHX counter 44, Shiga toxin inh 139
CCc1ccccc1N(C)C(=O)c1cc2c(s1)-c1c(C)cccc1OC2	none (no result: SARS PLpro yeast, AmpC no deterg, CHX counter, AMA1 RON2 block, Shiga toxin inh)
O=C(COC(=O)c1ccccc1-c1ccccc1[N+](=O)[O-])c1ccccc1	CHX counter 22
CN(C)CCCN(C(=O)c1ccc([N+](=O)[O-])s1)c1nc2cc3c(cc2s1)OCCO3	CHX counter 12
Cn1c(-c2cc3ccccc3oc2=O)nc2ccccc21	CHX counter 40, Shiga toxin inh 104
COCCOC(=O)C1=C(C)Nc2ncnn2C1c1ccco1 (stereo not given)	none
Cc1ccccc1CN1CCN(C/C=C/c2ccccc2)CC1	AMA1 RON2 block inconclusive
COc1ccc(C(c2oc(CO)cc(=O)c2O)c2oc(CO)cc(=O)c2O)cc1OC	SARS PLpro yeast 7.9µM
COc1ccccc1NC(=O)c1c[nH]c2ccccc12	CHX counter 34, Shiga toxin inh 52
Cc1cccc(C(=O)Nc2ccc(NC(=O)c3ccccc3)cc2)c1	none (no result: Shiga toxin inh)
COC(=O)c1ccccc1Nc1ccccc1	none
S=C(Nc1cccc2ccccc12)N1CCN(c2ncccn2)CC1	CHX counter 24
COc1ccc(OC)c(-c2cc(C(=O)NCc3ccco3)no2)c1	AMA1 RON2 block inconclusive
O=C(CSc1nnc(CNC(=O)c2ccco2)o1)Nc1ccc(Cl)cc1	none
